# Reference: PubChem BioAssay (EPA / NIEHS)
# Where “and” joins values, the source holds several entries; their conditions need not be identical. Equal entries are not always repeated. Results filed as inconclusive are left out. Calls of active or inactive are those of the source. Rule for the calls, unless noted: active = hit-call score of the fitted dose curve at least 0.9, where 1 is the maximum; inactive = score below 0.9.
# What was measured:
# [1] = CCTE_Simmons_MITO_basal_resp_rate: CCTE's HepG2 Seahorse XF Respirometric Screening Assay at Basal Respiratory State, Simmons Lab (AID 2284001); conditions: actives raise or lower the signal
# Method in brief: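 Readout is oxygen consumption rate after test compound injection, measured by Seahorse XF in HepG2 cells. Seven concentrations from 125 nM up to 100 uM final are tested, and activity in either direction is fitted against DMSO.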
# [2] = CCTE_Simmons_MITO_max_resp_rate: CCTE's HepG2 Seahorse XF Respirometric Screening Assay at Maximal Respiratory State [uncoupled], Simmons Lab (AID 2284002); conditions: actives raise or lower the signal
# Method in brief: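 Uncoupled (FCCP) respiration of HepG2 cells served as the endpoint, with measurements at 6-minute intervals across a 72-minute run and compounds dosed at 7 concentrations up to 100 uM final.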
# [3] = CCTE_Simmons_MITO_inhib_resp_rate: CCTE's HepG2 Seahorse XF Respirometric Screening Assay at Inhibited Respiratory State [full ETC block], Simmons Lab (AID 2284006); conditions: actives raise or lower the signal
# Method in brief: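 Test chemicals at seven final concentrations (125 nM–100 uM) in three biological replicates, with DMSO as vehicle. HepG2 oxygen consumption was then tracked on a Seahorse XF96 for 72 min through FCCP and rotenone/antimycin A phases, with the inhibited-phase rate as the endpoint.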
# [4] = CCTE_Simmons_MITO_viability: CellTiter-Glo Viability Assessment for CCTE's HepG2 Seahorse XF Respirometric Screening Assay [post-hoc], Simmons Lab (AID 2284007; active = hit-call score of the fitted dose curve at least 0.9, where 1 is the maximum)
# Method in brief: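 Post-hoc viability check on the HepG2 respirometry plates: luciferase-based ATP signal measured once, after 90 min compound exposure spanning 125 nM–100 uM final. Activity was referenced to DMSO as baseline.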
# [5] = CCTE_Harrill_HTTr_Viability_MCF7: CCTE's 6-hour Cell Viability Assessment for the High-Throughput Transcriptomics (HTTr) Platform, in MCF-7 cells cultured in DMEM + 10% fetal bovine serum, Harrill Lab (AID 2284010)
# Method in brief: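 Eight-point concentration series, six-hour exposure. Propidium iodide exclusion imaged to assess membrane integrity as a cytotoxicity readout; bidirectional fitting was done with DMSO as negative control and activity baseline.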
# [6] = CCTE_Harrill_HTTr_CellCount_MCF7: CCTE's Cell Proliferation Assessment for the High-Throughput Transcriptomics (HTTr) Platform, Harrill Lab (AID 2284012; active = hit-call score of the fitted dose curve at least 0.9, where 1 is the maximum;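 note: count of Hoechst-stained nuclei per well by high-content imaging in MCF-7 cells; cells exposed to compound for six hours; intended direction is loss of nuclei count meaning fewer cells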)
# Method in brief: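 For this full-screen endpoint, MCF-7 cultures received eight compound dilutions for six hours. Well nuclei counts from Hoechst imaging were analyzed relative to DMSO.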
# [7] = CCTE_Shafer_MEA_acute_spike_number: CCTE's Neural Acute Assay for Total Number of Spikes, Shafer Lab (AID 2284008);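 for AC50: curve fitted for decrease in spike count so AC50 reflects inhibitors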
# Method in brief: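 Using an adaptive detector set to 8x rms noise, spikes were counted in 40-min windows before and after compound addition (0.03-40 uM) to rat cortical networks at 37 C; the well-level change from baseline was analysed relative to DMSO.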
# [8] = CCTE_Shafer_MEA_acute_burst_number: CCTE's Neural Acute Assay for Single-Electrode Bursts, Shafer Lab (AID 2284013)
# Method in brief: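 Burst totals were derived with adaptive spike detection (8x rms threshold) on filtered signals from rat cortical cultures; change relative to pre-treatment baseline after 40-min compound exposure (0.03-40 uM) was fitted in the negative direction against DMSO.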
# [9] = CCTE_Shafer_MEA_acute_burst_duration_mean: CCTE's Neural Acute Assay for Mean Burst Duration, Shafer Lab (AID 2284014);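 note: hits are decreases in mean burst duration relative to DMSO controls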
# Method in brief: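 Acute exposure of mature rat cortical networks (DIV 13 or 15) grown on microelectrode arrays to 0.03-40 uM compound. Mean burst duration compared with the 40-min pre-dose baseline over a 40-min post-dose recording at 37 C.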
# [10] = CCTE_Shafer_MEA_acute_per_burst_spike_number_mean: CCTE's Neural Acute Assay for Average Number of Spikes Per Burst, Shafer Lab (AID 2284015);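 note: hits are decreases in mean spikes per burst versus baseline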
# Method in brief: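 Read-out: percent change in mean spikes per burst, each well's post-exposure 40-min recording versus its own 40-min baseline. Rat cortical cultures, DIV 13 or 15, compounds 0.03-40 uM; DMSO is negative control, loss-of-signal fitting.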
# [11] = CCTE_Shafer_MEA_acute_interburst_interval_mean: CCTE's Neural Acute Assay for Mean Interburst Interval, Shafer Lab (AID 2284016);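 note: percent change of mean interburst interval versus each well's own pre-dose baseline; curves fitted for decrease in interburst interval relative to DMSO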
# Method in brief: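 Rat cortical cultures, DIV 13/15; 20 min equilibration, 40 min baseline, compound 0.03-40 uM, 40 min re-recording, 37 C. Spikes detected at 8x rms noise (300-5000 Hz band-pass). Endpoint: % change in interburst interval, fitted in loss direction vs DMSO.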
# [12] = CCTE_Shafer_MEA_acute_burst_percentage_mean: CCTE's Neural Acute Assay for Percentage of Spikes in a Burst, Shafer Lab (AID 2284017);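 for AC50: curve fitted for loss of signal so potency reflects decreased burst percentage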
# Method in brief: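 Rat cortical cultures, DIV 13/15, 37 C. Spikes detected at 8x rms noise (300-5000 Hz band-pass). Burst spikes/total spikes averaged across electrodes per well; % change post- vs pre-treatment (40 min each), loss-of-signal fit vs DMSO.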
# [13] = CCTE_Shafer_MEA_acute_per_network_burst_spike_number_mean: CCTE's Neural Acute Assay for Average Number of Spikes in a Network Burst, Shafer Lab (AID 2284019);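 for AC50: curve fitted for loss of signal so actives reduce spikes per network burst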
# Method in brief: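 Acute exposure of rat primary cortical networks (DIV 13/15) on MEAs; adaptive spike detection at 8x rms noise, 37 C. Percent change in spikes per network burst after 40 min with compound (0.03-40 uM), negative direction vs DMSO.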
# [14] = CCTE_Shafer_MEA_acute_per_network_burst_spike_number_std: CCTE's Neural Acute Assay for Standard Deviation of Number of Spikes in a Network Burst, Shafer Lab (AID 2284020);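 note: fitted for decrease in spike-number SD versus DMSO so actives lower it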
# Method in brief: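 Acute MEA exposure, rat cortical neurons, 0.03-40 uM. Per-well % change versus own baseline; DMSO as negative control.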
# [15] = CCTE_Shafer_MEA_acute_per_network_burst_electrodes_number_mean: CCTE's Neural Acute Assay for Mean Number of Electrodes in a Network Burst, Shafer Lab (AID 2284021);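 note: curves fitted for decreases only so hits reduce electrodes per burst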
# Method in brief: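 Percent change from baseline in average electrode count per network burst, rat cortical cultures on 48-well MEAs; 40-min recordings each side of exposure, DIV 13 or 15; threshold 8x rms noise; DMSO as negative control.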
# [16] = CCTE_Shafer_MEA_acute_network_burst_percentage: CCTE's Neural Acute Assay for Percentage of Network Bursts, Shafer Lab (AID 2284022);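 note: curves fitted for loss so actives lower network burst percentage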;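 for outcome: rat primary cortical neuron networks on multiwell MEA recorded 40 min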
# Method in brief: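 On DIV 13 or 15, at least three wells of rat cortical neurons per compound are dosed at 0.03-40 uM. Spontaneous firing is detected at 8x rms noise for 40 min before and after dosing at 37 C. The percent change in network-burst spike share is reported.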
# [17] = CCTE_Shafer_MEA_acute_cross_correlation_area: CCTE's Neural Acute Assay for Area of Cross Correlation, Shafer Lab (AID 2284024);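 note: area under pooled inter-electrode spike cross-correlation near zero lag as percent change from own baseline; curves fitted for loss of cross-correlation area so actives lower synchrony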
# Method in brief: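 Extracellular recordings from cultured rat cortical neurons measure network synchrony as cross-correlation area; each well's post-compound value (0.03-40 uM, 40 min) is compared with its own 40 min baseline to give percent change.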
# [18] = CCTE_Shafer_MEA_acute_cross_correlation_HWHM: CCTE's Neural Acute Assay for Cross Correlation at Half Width at Half Maximum, Shafer Lab (AID 2284026);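 note: percent change per well from pre-dose baseline in spike cross-correlogram half width; hits are a decrease in cross-correlogram half width relative to DMSO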;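 for outcome: spontaneous network firing of rat primary cortical neurons on multiwell microelectrode arrays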
# Method in brief: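 Percent change in cross-correlogram half width at half maximum, narrower meaning more synchrony, was derived per well from paired 40-min recordings before and during exposure to 0.03-40 uM compound in rat cortical cultures at 37 C.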
# [19] = CCTE_Shafer_MEA_acute_synchrony_index: CCTE's Neural Acute Assay for Synchrony, Shafer Lab (AID 2284027);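 note: network synchrony index of spontaneous spiking in primary rat cortical neurons on MEAs; fitted for loss of signal so actives lower synchrony relative to DMSO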
# Method in brief: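 Acute exposure of rat primary cortical neurons (DIV 13 or 15) at 0.03-40 uM. Synchrony index, 40 min before vs after, as % change relative to DMSO control.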
# [20] = CCTE_Harrill_HTTr_Apoptosis_MCF7: CCTE's 6-hour Apoptosis Assessment for the High-Throughput Transcriptomics (HTTr) Platform, in MCF-7 cells cultured in DMEM + 10% fetal bovine serum, Harrill Lab (AID 2284011)
# Method in brief: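 Apoptosis in MCF-7 cells grown in DMEM with 10% fetal bovine serum was scored after a six hour exposure by high content imaging of caspase-3/7 activation (CellEvent Caspase 3/7 Green), with DMSO serving as negative control and baseline.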
compound,measurement,setting,value
CCOC1Oc2ccc(OS(C)(=O)=O)cc2C1(C)C (stereo not drawn),AC50,[1],33.5 µM (active)
same,AC50,[2],35.3 µM (active)
same,AC50,[3],33.9 µM (active)
same,outcome,[4],inactive
same,outcome,[5],inactive
C#CCN1C(=O)COc2cc(F)c(N3C(=O)C4=C(CCCC4)C3=O)cc21,AC50,[1],64.9 µM (active)
same,AC50,[2],53.1 µM (active)
same,outcome,[3],inactive
same,outcome,[4],inactive
same,outcome,[5],inactive
CCOCN(C(=O)CCl)c1c(C)cccc1CC,outcome,[1],inactive
same,outcome,[2],inactive
same,outcome,[3],inactive
same,outcome,[4],inactive
same,outcome,[5],inactive
same,outcome,[6],inactive
CCC(C)Nc1c([N+](=O)[O-])cc(C(C)(C)C)cc1[N+](=O)[O-] (stereo not drawn),outcome,[1],inactive
same,outcome,[2],inactive
same,outcome,[3],inactive
same,outcome,[4],inactive
same,outcome,[7],inactive
same,outcome,[5],inactive
same,outcome,[8],inactive
same,outcome,[9],inactive
same,outcome,[10],inactive
same,outcome,[11],inactive
same,outcome,[12],inactive
same,outcome,[13],inactive
same,outcome,[14],inactive
same,outcome,[15],inactive
same,outcome,[16],inactive
same,outcome,[17],inactive
same,outcome,[18],inactive
same,outcome,[19],inactive
CC(C)(C)C(O)/C(=C\c1ccc(Cl)cc1Cl)n1cncn1 (stereo not drawn),AC50,[1],15.8 µM (active)
same,AC50,[2],21.1 µM (active)
same,outcome,[3],inactive
same,outcome,[4],inactive
same,outcome,[5],inactive
same,outcome,[20],inactive
same,outcome,[6],inactive
O=C(O)COc1ccc(Cl)cc1Cl,outcome,[1],inactive
same,outcome,[2],inactive
same,outcome,[3],inactive
same,outcome,[5],inactive
same,outcome,[6],inactive
CC[C@H](C)[C@H]1O[C@]2(C=C[C@@H]1C)C[C@@H]1C[C@@H](C/C=C(\C)[C@@H](O[C@H]3C[C@H](OC)[C@@H](O[C@H]4C[C@H](OC)[C@@H](O)[C@H](C)O4)[C@H](C)O3)[C@@H](C)/C=C/C=C3\CO[C@@H]4[C@H](O)C(C)=C[C@@H](C(=O)O1)[C@]34O)O2 (tested in a mixture with another compound),AC50,[1],24.7 µM (active)
same,AC50,[2],18 µM (active)
same,outcome,[3],inactive
same,AC50,[7],0.0048 µM (active)
same,outcome,[5],inactive
same,outcome,[6],inactive
same,AC50,[8],0.00721 µM (active)
same,AC50,[9],0.0208 µM (active)
same,AC50,[10],0.00576 µM (active)
same,outcome,[11],inactive
same,AC50,[12],0.0165 µM (active)
same,AC50,[13],0.0134 µM (active)
same,AC50,[14],0.00528 µM (active)
same,AC50,[15],0.05 µM (active)
same,outcome,[16],inactive
same,AC50,[17],0.00277 µM (active)
same,AC50,[18],0.0109 µM (active)
same,AC50,[19],0.165 µM (active)
COP(=S)(OC)Oc1ccc([N+](=O)[O-])cc1,outcome,[1],inactive
same,outcome,[2],inactive
same,outcome,[3],inactive
same,outcome,[4],inactive
same,outcome,[5],inactive
same,outcome,[6],inactive
Oc1ccc(Cl)cc1Cc1ccccc1,AC50,[1],18.3 µM (active) and 24 µM (active)
same,AC50,[2],32.8 µM (active) and 41.5 µM (active)
same,outcome,[3],inactive
same,outcome,[4],inactive
same,AC50,[7],1.07 µM (active)
same,outcome,[5],inactive
same,outcome,[6],inactive
same,AC50,[8],0.814 µM (active)
same,outcome,[9],inactive
same,outcome,[10],inactive
same,outcome,[11],inactive
same,AC50,[12],2.55 µM (active)
same,AC50,[13],1.57 µM (active)
same,outcome,[14],inactive
same,AC50,[15],8.31 µM (active)
same,AC50,[16],5.05 µM (active)
same,AC50,[17],0.457 µM (active)
same,AC50,[19],5.05 µM (active)
